Screening data as filed in PubChem.
Sampled rows, rich in hits. Any-hit rate of the full collection: about 3%.
Casp7 inh: qHTS Assay for Allosteric/Competitive Inhibitors of Caspase-7. P55210. recombinant caspase-7, Ac-DEVD-AFC fluorescence rate. Potency, µM (highest dose often 57.5 µM), without a hit: top-dose activity change, negative = inhibition, actives largely listed as inhibitors. 75,000 tested, 0.02% active; active = well fitted inhibition curve with a large enough effect in the main read-out, with a control signal flat, not every such curve was filed as active; inconclusive = small, poorly fitted or top-dose-only effect, or a change in a side signal; note: % of control where 0% means no effect
Target sequence (P55210 24-198 limits assumed): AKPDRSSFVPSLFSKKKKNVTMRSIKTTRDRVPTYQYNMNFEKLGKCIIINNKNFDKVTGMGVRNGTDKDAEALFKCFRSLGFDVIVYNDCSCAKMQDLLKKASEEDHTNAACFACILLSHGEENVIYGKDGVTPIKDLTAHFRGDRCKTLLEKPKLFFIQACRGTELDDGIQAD
Target sequence (P55210 207-303 limits assumed): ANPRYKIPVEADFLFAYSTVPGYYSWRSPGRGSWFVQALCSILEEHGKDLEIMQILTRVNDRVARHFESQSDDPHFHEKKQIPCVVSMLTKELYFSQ
TSHR agonist: qHTS Assay for Agonists of the Thyroid Stimulating Hormone Receptor | Thyrotropin receptor (Homo sapiens), P16473 | HEK293-CNG-TSHR cells (CNG channel as cAMP sensor), membrane potential dye, cAMP | Potency, µM (highest dose often 57.1 µM), for inactives: at the top dose activation, most hits filed as activators | 73,000 tested, 0.48% active | AID 926, 2007; active = well fitted activation curve with a large enough effect in the main read-out, with a control signal flat, not every such curve was filed as active; inconclusive = small, poorly fitted or top-dose-only effect, or a change in a side signal; inactive = no such curve, though single readings can be large or run the other way; % of control where 0% means no effect;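 note: the control signal comes from parental cells without the receptor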
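HEK 293 cells stably expressing TSHR and a modified CNG channel, with CNG-only parental cells as counterscreen, were preloaded 60 min at room temperature with membrane potential dye containing 100 uM RO 20-1724. Compound exposure was 30 min, and depolarization was read as fluorescence at 590 nm.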
HEK293 cAMP ctrl: qHTS Assay for Agonists of the Thyroid Stimulating Hormone Receptor: Activators of Intracellular cAMP Concentrations in Parental HEK 293; parental HEK293 CNG cAMP sensor, membrane potential fluorescence; Potency, µM (titrated, usually from 57.1 µM), for inactives: top-dose activation, usual class: activators; 73,000 tested, 2.5% active; note: % of control where 0% means no effect; nearly all actives have a fitted effect of over 55% in size
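Counterscreen for endogenous-receptor signalling: CNG-channel HEK 293 cells report cAMP rise by membrane depolarization. After 60 min dye equilibration with 100 uM RO 20-1724, compounds incubated 30 min before bottom-read fluorescence at 590 nm.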
Casp1 inh: qHTS Assay for Allosteric/Competitive Inhibitors of Caspase-1 | AID 900, 2007 | Caspase-1 enzyme, Ac-WEHD-AFC fluorogenic rate | 75,000 tested, 0.03% active | P29466 | Potency, µM (series often up to 57.5 µM), inactives show at the highest dose activity change, negative = inhibition, most hits filed as inhibitors;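 note: plate controls were vehicle for no effect and no substrate for full effect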
Target sequence (P29466 120-297 limits assumed): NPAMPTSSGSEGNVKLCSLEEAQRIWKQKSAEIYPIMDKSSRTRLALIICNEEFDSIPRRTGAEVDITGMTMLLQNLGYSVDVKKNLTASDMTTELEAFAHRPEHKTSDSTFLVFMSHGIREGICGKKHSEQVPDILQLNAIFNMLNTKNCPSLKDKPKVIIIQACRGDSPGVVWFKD
Target sequence (P29466 317-404 limits assumed): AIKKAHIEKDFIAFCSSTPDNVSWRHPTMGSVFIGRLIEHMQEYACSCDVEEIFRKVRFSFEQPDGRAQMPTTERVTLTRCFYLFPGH
15-hLO inh: qHTS Assay for Inhibitors of 15-hLO (15-human lipoxygenase). Potency, µM (top dose mostly 57.1 µM), for inactives: at the highest dose activity change, negative = inhibition, hits mostly inhibitors. purified 15hLO-1, xylenol orange hydroperoxide absorbance. Polyunsaturated fatty acid lipoxygenase ALOX15 (Homo sapiens), P16050. 74,000 tested, 1.4% active. AID 887, 2007; note: % is set by controls: 0 for no effect and ±100 for the full control effect; nearly all actives have a fitted effect of over 55% in size
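Purified human 15hLO-1 (40 nM) in 25 mM Hepes pH 7.5, 0.01% Triton X-100, preincubated 15 min RT with compound, then 50 uM arachidonic acid for 6 min. Hydroperoxide read by ferrous/xylenol orange, 30 min; 573/405 nm absorbance ratio gave progress.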
ALOX15B inhib: qHTS Assay for Inhibitors of 15-hLO-2 (15-human lipoxygenase 2) | 110,000 tested, 0.56% active | Polyunsaturated fatty acid lipoxygenase ALOX15B (Homo sapiens), O15296 | purified 15hLO-2, xylenol orange hydroperoxide absorbance | Potency, µM (titrated, usually from 57.1 µM), inactives show at the highest dose activity change, negative = inhibition, usual class: inhibitors; note: % is set by controls: 0 for no effect and ±100 for the full control effect; nearly all actives have a fitted effect of over 60% in size
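Read-out: hydroperoxide product oxidises ferrous iron, measured as xylenol orange complex via the 573-to-405 nm absorbance ratio after 30 min. Reaction: 50 nM enzyme, 15 min compound preincubation, 45 uM arachidonic acid, 90 min RT, Hepes pH 7.5 with Triton X-100.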
Active calls of the source: *; ? = inconclusive; nt = no result given; ! = not active in a repeat; [ ] = dose if it differs, or a comment. Unless noted, calls come from the whole dose curve; as a rule, active = well fitted curve in the direction sought with a large enough effect; inconclusive = small, poorly fitted or top-dose-only effect, or another doubt; inactive = no such curve, though single readings can be large; an effect the other way counts as inactive or inconclusive. Potency is the fitted concentration of half-maximal effect.

SMILES | Casp7 inh | TSHR agonist | HEK293 cAMP ctrl | Casp1 inh | 15-hLO inh | ALOX15B inhib
COCCn1c(=O)c(-c2ccc(F)c(F)c2)nc2cncnc21 | -23% | ? | ? | -14% | -29% | -5%
CCN1CCCC1Cn1c(-c2ccccc2)nc2c(NC3CCCCC3)nc(C)nc21 (stereo not drawn) | -1% | ? | 20µM* | 1% | -8% | 26%
C[C@@H]1CC2(OC(O)[C@]3(C)O[C@H]23)O[C@H]2C[C@@]3(C)[C@@H]4CC[C@H]5C(C)(C)C(O[C@@H]6OC[C@@H](O)[C@H](O)[C@H]6O)CC[C@@]56C[C@@]46CC[C@]3(C)[C@@H]12 (stereo partly drawn) | 0% | ? | -35% | -1% | -14% | -4%
CCC(=O)N1CCN(c2ccccc2NC(=O)c2cccc(C)c2)CC1 | -1% | ? | ? | -1% | -5% | 11%[2.29 µM]
Cc1nc(NC2CCCCC2)c2nc(-c3ccccc3)n(CCCN(C)C)c2n1 | 2% | ? | ? | -2% | -6% | 6%
CCCCNC(=O)c1sc2nc(C)cc(COC)c2c1-n1cccc1 | 0% | ? | 16µM* | -1% | -9% | 2%
CCC[C@@H]1C[C@@]1(CCC)C(NC(=O)c1ccco1)c1ccc(Cl)cc1 (stereo partly drawn) | -4% | ? | 10µM* | -3% | nt | 0%
O=C1CCCC2=C1C(c1ccco1)Nc1ccc(C(=O)c3ccccc3)cc1N2 (stereo not drawn) | -24% | -15% | -3% | -15% | 2.5µM* | -9%
CCCCCCCCCCCCCCCCCC(=O)O[C@H](CC(=O)O)C[N+](C)(C)C | -1% | ? | ? | 1% | 13% | 6%
O=C(c1ccco1)N1CCC(c2nc(-c3ccc(F)cc3)no2)CC1 | -3% | ? | 20µM* | 3% | 3% | 6%
COCCn1c(=O)c(-c2ccc(OC)cc2)nc2cnc(Oc3ccc(OC)cc3)nc21 | ? | ? | ? | nt | 2% | -2%
C=C(C)CN(CC#N)CC(=C)C | 2%[11.5 µM] | 3%[11.4 µM] | -2%[11.4 µM] | 0%[11.5 µM] | 6%[11.4 µM] | -5%[11.4 µM]
CC(=O)NCCNc1ncnc2ccc(-c3ccc(C(=O)N(C)C)cc3)cc12 | 1% | 1% | -19% | -2% | 3% | -7%
O=C(CN1C(=O)COc2ccccc21)N(Cc1cccnc1)Cc1cccc(F)c1 | 0% | ? | 16µM* | 0% | 9% | 1%
CC1CC(C)CN(c2oc(-c3ccco3)nc2C#N)C1 (stereo not drawn) | 2% | ? | 16µM* | -3% | -9% | nt
Cc1cccc([C@@H]2CN(C)CCc3c2cc(O)c(O)c3Cl)c1 | 1% | ? | 25µM* | 0% | -26%[25.6 µM] | -2%
COc1ccccc1-c1nc(C#N)c(N2CCN(c3cccc(Cl)c3)CC2)o1 | -1% | ? | ? | -2% | 6% | -15%[11.4 µM]
N#Cc1cc2c(nc1SCc1cccnc1)CCCCC2 | 1% | ? | 10µM* | -2% | 1% | 46%
Cc1cc(C)nc(NC(=O)c2c(-c3c(Cl)cccc3Cl)noc2C)n1 | 1% | -2% | 2% | -1% | 4% | -2%
CNC(=O)[C@@H]1O[C@@H](n2cnc3c(NCc4ccc(N)cc4)ncnc32)[C@@H](O)[C@H]1O | 1% | ? | ? | 2% | 6% | -4%
CC1CCCC(C)N1C(=O)c1cc(-c2cccs2)on1 (stereo not drawn) | -5% | 20µM* | 16% | -3% | 8% | nt
N[C@H](Cc1cc(I)c(Oc2cc(I)c(O)c(I)c2)c(I)c1)C(=O)O | -4%[25.7 µM] | -15%[25.6 µM] | 7%[25.6 µM] | -6%[25.7 µM] | -7%[25.6 µM] | -14%[25.6 µM]
CN1CCN(C(=O)CSc2nc(-c3cccs3)cc(-c3cccs3)c2C#N)CC1 | -9% | 9% | 11% | -7% | 16µM* | 21%
CCC(=O)N1CCN(c2ccccc2NC(=O)COc2cccc(C)c2)CC1 | -4% | ? | 20µM* | 0% | ? | -1%
CCOC(=O)c1oc2ccccc2c1CSc1nnnn1-c1ccccc1 | -1% | ? | 16µM* | -2% | 4% | -14%
SMILES | Casp7 inh | TSHR agonist | HEK293 cAMP ctrl | Casp1 inh | 15-hLO inh | ALOX15B inhib
O=C(CC1N=C2c3ccccc3N=C(SCc3ccc(Cl)cc3)N2C1=O)NCc1ccco1 (stereo not drawn) | -23% | ? | ? | -10% | 25µM* | -17%
CC(C)=CCC/C(C)=C/CO/N=C1/C[C@@H](O)[C@@H](O)[C@@H]2[C@@H]3C(=O)N([C@@H](C)c4ccccc4)C(=O)[C@H]3CC[C@H]12 | -2%[11.5 µM] | 25%[11.4 µM] | -7%[11.4 µM] | -1%[11.5 µM] | -1%[11.4 µM] | nt
COc1ccc(-n2c(=O)c(CCc3ccccc3)nc3cncnc32)cc1 | -7% | ? | ? | -2% | -3% | -10%
COCCN1C(=O)c2ccccc2C(C(=O)NCCCN2CCCC2=O)C1c1c[nH]c2ccccc12 (stereo not drawn) | 0% | -1% | 3% | -1% | 25µM* | nt
O=C(O)C1Cc2c([nH]c3ccccc23)C(c2ccc3c(c2)OCO3)N1 (stereo not drawn) | 1%[0.00368 µM] | -11% | -8% | -16% | 13µM* | -6%
COc1cccc([C@@H]2Oc3ccc(OC)cc3/C(=N/OC[C@@H](C)[C@H](OCc3ccccc3)C(C)C)[C@@H]2O)c1 | -1%[11.5 µM] | -1%[11.4 µM] | 15%[11.4 µM] | 1%[11.5 µM] | -1%[11.4 µM] | nt
COc1cccc(OC)c1-c1nnc(-c2cn(C)c3ccccc23)o1 | 0% | ? | 20µM* | 0% | -2% | -4%
Cc1ccc(OC2C(O)COC2/C=C/C#Cc2ccc(C(C)(C)C)cc2)cc1 (stereo not drawn) | 1%[11.5 µM] | -5%[11.4 µM] | 2%[11.4 µM] | 0%[11.5 µM] | 3.2µM*! | nt
c1cn(CCCNc2ncnc3sc4c(c23)CCC4)cn1 | 2% | 7% | 9% | 0% | 15% | 10%
O=C1c2ccccc2C(Nc2ccccc2)N1c1cccnc1 (stereo not drawn) | nt | nt | nt | nt | nt | 0%
COc1ncnc2c1cnn2-c1ccccc1 | nt | nt | nt | nt | nt | 0%
CCC/C=C(\CCC)C(NS(C)(=O)=O)c1ccccc1 (stereo not drawn) | 0% | 19% | 19% | 0% | nt | -4%
Cc1nn(-c2ccc(F)cc2F)c2c1-c1nc(N3CCCC3)ncc1CC2 | -23% | 6%[11.4 µM] | 11% | -5% | 25µM* | 4%
O=C(Nc1ccc2[nH]c3c(c2c1)CCCC3)c1ccco1 | -23% | -13% | -12% | ? | 16µM* | -19%
CCC(C)Sc1nc2c(c(=O)[nH]c(=O)n2C)n1CCc1ccccc1 (stereo not drawn) | -3% | ? | 32µM* | 1% | -2% | nt
Cc1cc(C(=O)N[C@H](c2ccccc2)[C@@]2(C)C[C@@H]2[C@@H](C)C(=O)Nc2ccc3ccccc3c2)no1 | 0% | ? | 1.6µM* | -3% | nt | -5%
CCCOc1ccccc1-c1nc2n[nH]nc2c(=O)[nH]1 | -8% | 17% | -2% | -6% | 16µM*! | 0%
OCC1OC(c2ccccc2)C=CC1Oc1cc(Cl)cc(Cl)c1 (stereo not drawn) | 1%[11.5 µM] | -5%[11.4 µM] | 2%[11.4 µM] | -2%[11.5 µM] | -2%[11.4 µM] | nt
